Screening results (PubChem BioAssay)
In the library only some 14% were active in any assay of this set; here they are far more common.
HCMV inh = qHTS Assay for inhibitors of the human cytomegalovirus (HCMV). HFF cells, HCMV-luciferase reporter, 72 h; active compounds read low. activity change, negative = inhibition, % at 57.5 µM. actives 4.5% (n = 410,000); in the data active = activity change below about -60%; inconclusive = no clear call, values can overlap the other calls; inactive = above about -39%
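Screen run at 2 compound doses on HFFs infected with reporter HCMV, MOI 1 PFU/cell. Luciferase activity from cell lysates at 72 h post infection gave inhibition relative to buffer-only and Salinomycin wells.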
Pf growth 48h = Primary qHTS for delayed death inhibitors of the malarial parasite plastid, 48 hour incubation; P. falciparum luciferase growth in erythrocytes, 48 h; Potency, µM (doses to about 28.7 µM), for the others: at the top dose activity change, negative = inhibition, most hits filed as inhibitors; actives 5.9% (n = 310,000); AID 504832, 2011; note: potency is the fitted concentration of half-maximal effect
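Growth was read as firefly luciferase luminescence after a 48 h, 37 C, 5% CO2 exposure of compounds to reporter-bearing P. falciparum cultures (0.1% parasitemia, 2% hematocrit final) in Albumax-supplemented RPMI 1640.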
LASV entry inh = qHTS for Inhibitors of binding or entry into cells for Lassa Virus; AID 540256, 2011; Potency, µM (doses to about 37.9 µM), for the others: top-dose activity change, negative = inhibition, actives largely listed as inhibitors; Lassa virus pseudotype entry inhibition, cell reporter; actives 1.2% (n = 300,000); calls by dose curve; tested in HEK293 cells; note: potency is the fitted concentration of half-maximal effect; nearly all actives have a fitted effect of over 50% in size
Pf growth 96h = Primary qHTS for delayed death inhibitors of the malarial parasite plastid, 96 hour incubation; P. falciparum luciferase reporter growth, 96 h; Potency, µM (highest dose often 28.7 µM), for the others: top-dose activity change, negative = inhibition, hits mostly inhibitors; actives 6.9% (n = 320,000); AID 504834, 2011; note: potency is the fitted concentration of half-maximal effect
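Plates of compound plus infected erythrocytes (2% hematocrit, 0.05% parasitemia final) incubate 96 hours, 37 C, 5% CO2. Detection reagent added; reduced luminescence from the parasites' luciferase reporter flags inhibition.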
HCV inh = qHTS Assay for Inhibitors of Hepatitis C Virus (HCV) | Huh7.5.1 HCVcc-Cre infection, luciferase reporter, 44 h | Potency, µM (highest dose often 41.8 µM), without a hit: at the top dose activity change, negative = inhibition, hits mostly inhibitors | actives 3.4% (n = 340,000); note: potency is the fitted concentration of half-maximal effect
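Infectious HCVcc-Cre (~0.5 moi) was added to cells just after compound, with cells seeded 4 h earlier at 1,000 per well. Luciferase activity after 44 h culture reported infection; substrate was incubated 15 min at room temperature before reading.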
MARV entry inh = qHTS for inhibitors of binding or entry into cells for Marburg Virus | Marburg virus pseudotyped entry inhibition, cell reporter | Potency, µM (highest dose often 37.8 µM), for the others: top-dose activity change, negative = inhibition, most hits filed as inhibitors | actives 1.8% (n = 300,000); calls by dose curve; tested in HEK293 cells; note: potency is the fitted concentration of half-maximal effect
* marks the source's active call; other numbers are inactive results; ! = not active in a repeat; [ ] = dose if it differs, or a comment. Unless noted, calls come from the whole dose curve; as a rule, active = well fitted inhibition curve with a large enough effect; inconclusive = small, poorly fitted or top-dose-only effect, or another doubt; inactive = no such curve, though single readings can be large or run the other way. % is set by controls: 0 for no effect and ±100 for the full control effect.

Cn1nccc1-c1coc2c(C(=O)NCc3ccccc3)cccc12 was read as HCMV inh 46.
CC(C)c1ccc(C(=O)NN2CCOCC2)cc1 was read as HCMV inh 16, Pf growth 48h -25%, Pf growth 96h -18% and HCV inh 18%.
`COC(=O)COC(=O)CC(CC(N)=O)c1ccccc1` (stereo not drawn) gave HCMV inh 18, Pf growth 48h 0%, LASV entry inh 4%, Pf growth 96h 9.3µM*, HCV inh 8% and MARV entry inh 5%.
Cc1ccc(-c2cc(-c3ccccc3)cc(-c3ccccc3)[n+]2-c2ccccc2)cc1 was read as HCMV inh -99*, Pf growth 48h 0.37µM*, Pf growth 96h 0.33µM* and HCV inh 6.3µM*.
Screening Cc1ccc(C(=O)Nc2ccon2)cc1S(=O)(=O)N1CCOCC1 returned HCMV inh 28, Pf growth 48h 0%, LASV entry inh 0%, HCV inh 5% and MARV entry inh 1%.
Screening C=CCNc1cccc2c1S(=O)(=O)N[C@H](Cc1ccccc1)CO2 returned HCMV inh -30.
Screening CCn1cc(S(=O)(=O)NC2CCCCC2)cn1 returned HCMV inh -60*, Pf growth 48h -9%, LASV entry inh inconclusive, Pf growth 96h inconclusive, HCV inh 8% and MARV entry inh -24%[46.1 µM].
`CC(CC(=O)N1CCN(c2cccc(Cl)c2)CC1)S(=O)(=O)c1ccc2c(c1)NC(=O)CO2` (stereo not drawn) gave HCMV inh -95*, Pf growth 48h inconclusive, Pf growth 96h inconclusive and HCV inh 6.3µM*.
For Cn1c(Cc2nc3ccccc3n2C)nc2ccccc21 the results were HCMV inh -37, Pf growth 48h inconclusive, Pf growth 96h 30% and HCV inh 7%.
For C=CCN1C(=O)C(CC(C)C)NC1=S (stereo not drawn) the results were Pf growth 48h -18% and Pf growth 96h 0.54µM*!.
For Cc1onc(-c2c(F)cccc2Cl)c1-c1ncc(-c2ccc(Cl)cc2)o1 the results were HCMV inh -76*.
Screening CCSCCc1nnc(NC(=O)Nc2cccc(C(F)(F)F)c2)s1 returned HCMV inh -83*, Pf growth 48h 5.2µM*, Pf growth 96h inconclusive and HCV inh 3.5µM*.
Screening CC1CCC(NC(=O)c2ccc(CS(=O)(=O)c3ccc(Cl)cc3)o2)CC1 (stereo not drawn) returned HCMV inh -7 and LASV entry inh inconclusive.
Fc1ccccc1N1CCN(c2ncnc3onc(-c4ccc(Cl)cc4)c23)CC1 was read as HCMV inh -9, LASV entry inh inconclusive and MARV entry inh -16%[46.1 µM].
`CC(=O)OC[C@H]1O[C@@H](ON=C2C[C@@H](O)[C@@H](O)[C@@H]3[C@H]4C(=O)N(C5CCCCC5)C(=O)[C@@H]4CC[C@@H]23)[C@H](OC(C)=O)[C@@H](OC(C)=O)[C@H]1OC(C)=O` gave MARV entry inh -25%[14.2 µM].
Screening CN(C(=O)COc1ccc(Cl)cc1Cl)c1nnc(C23CC4CC(CC(C4)C2)C3)s1 returned HCMV inh 17, Pf growth 48h inconclusive, LASV entry inh -1%, Pf growth 96h 13µM*, HCV inh 13% and MARV entry inh 19%.
O=C(NCc1ccccc1Cl)c1csc(COCCO)n1 was read as HCMV inh 27.
Screening O/C(=C\c1ccc2ccccc2n1)c1ccncc1 returned HCMV inh -101*, Pf growth 48h 164%, Pf growth 96h 131% and HCV inh -21%.
Screening O=C(CSc1nc2ccccc2c(=O)n1CCCN1CCOCC1)c1c[nH]c2ccccc12 returned HCMV inh inconclusive, Pf growth 48h inconclusive, LASV entry inh inconclusive, Pf growth 96h inconclusive, HCV inh 14µM* and MARV entry inh inconclusive.
For C=C1C(=O)[C@]23C[C@H]1CCC2[C@]1(C)C(=O)CC[C@@](C)(C(=O)O)C1C[C@@H]3O (stereo partly drawn) the results were HCMV inh -19.
For O=C(c1cccc(S(=O)(=O)N2CCCCCC2)c1)N1CCN(c2ccccc2F)CC1 the results were HCMV inh 17, Pf growth 48h 12µM*, LASV entry inh 12%, Pf growth 96h 12%, HCV inh -21% and MARV entry inh 1%.
CCOC(=O)N1CCN(C(=O)CCC(=O)c2ccc(OCC)cc2)CC1 was read as HCMV inh -28, Pf growth 48h -10%, LASV entry inh 11µM*, Pf growth 96h -9%, HCV inh 10% and MARV entry inh 13%[46.1 µM].
Screening CC1=CC(C)(C)[N+](C)(C)c2ccc(C)cc21 returned HCMV inh -32, Pf growth 48h 2.6µM*, LASV entry inh 7%[46.1 µM], Pf growth 96h inconclusive, HCV inh 11% and MARV entry inh 2%[46.1 µM].
For CCN(Cc1ccccc1)C(c1cc2cc(C)cc(C)c2[nH]c1=O)c1nnnn1CCOC (stereo not drawn) the results were HCMV inh 21, Pf growth 48h inconclusive, LASV entry inh -22%, Pf growth 96h 0%, HCV inh 3% and MARV entry inh inconclusive.
C[n+]1ccc(C(=O)Nc2ccccc2Cl)cc1 was read as HCMV inh 61, Pf growth 48h 20%, Pf growth 96h 13µM* and HCV inh 3%.
